Screening data: PubChem BioAssay, The Scripps Research Institute Molecular Screening Center
Rows were chosen to be rich in hits. Some 4.1% of all compounds tested hit in one or more screens of this group.
ssDAF-12 act: S. stercoralis DAF-12 nuclear receptor activators, primary screen, cell-based, luminescence, HEK293, GRIP1 co-expression, lit1-tk-luc; HEK293 ssDAF-12/GRIP1 lit1-tk-luc reporter; % of 3 µM dafachronic acid response; activation, % at 6.8 µM; hit rate 1% among 370,000; Nuclear hormone receptor DAF-12 (Strongyloides stercoralis);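 active means activation above the mean over all tested compounds plus 3 SD, cut at about 0.9% in these data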;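 further: 0% = DMSO-only wells and 100% = 3 µM delta7-dafachronic acid wells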
hcDAF-12 act: H. contortus DAF-12 nuclear receptor activators, primary screen, cell-based, luminescence, HEK293, lit1-tk-luc reporter; activation, % at 6.8 µM; hit rate 1.4% among 370,000; HEK293 hcDAF-12 lit1-tk-luc reporter; 0% DMSO, 100% Δ7-dafachronic acid;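 active means activation above the mean of all tested compounds plus 3 SD, cut at about 5.5% in these data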;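 further: 100% = response to 3 µM Δ7-dafachronic acid high control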
DAX1 inh-1: DAX1 (NR0B1) inhibitors on StAR promoter, primary screen, cell-based, luminescence, SF-1 (NR5A1), full-length DAX-1 | inhibition, % at 6.8 µM | hit rate 1.1% among 370,000 | HEK293T StAR-luciferase reporter, SF-1/DAX-1 repression relief;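 active means inhibition above the mean over all tested compounds plus 3 SD, cut at about 3.6% in these data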;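 further: 0% = DAX-1 cells with DMSO and 100% = cells lacking DAX-1 with DMSO; higher inhibition means more luminescence from relief of DAX-1 repression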
DAX1 inh-2: DAX1 (NR0B1) inhibitors, primary screen, cell-based, HEK293, Gal4-DAX1, luciferase luminescence | hit rate 0.99% among 340,000 | inhibition, % at 6.75 µM | HEK293 Gal4-DAX1 luciferase reporter | AID 504766, 2011 | Nuclear receptor subfamily 0 group B member 1 (Homo sapiens), P51843;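 active means inhibition above the mean over all tested compounds plus 3 SD, cut at about 4.2% in these data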;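 further: 0% = DAX1-transfected cells with DMSO and 100% = empty-vector control cells with DMSO; inhibition shows as a rise in luminescence from relieved DAX1 repression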
Target sequence (P51843 207-470 limits assumed): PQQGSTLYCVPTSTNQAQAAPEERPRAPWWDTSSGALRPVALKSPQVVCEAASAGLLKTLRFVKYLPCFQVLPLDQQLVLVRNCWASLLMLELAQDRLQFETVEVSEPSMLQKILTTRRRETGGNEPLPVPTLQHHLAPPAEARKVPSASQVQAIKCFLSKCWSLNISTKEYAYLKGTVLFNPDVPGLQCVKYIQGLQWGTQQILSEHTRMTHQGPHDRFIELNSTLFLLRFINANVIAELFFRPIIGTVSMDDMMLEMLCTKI
hgDAF-12 ag: H. glycines DAF-12 receptor agonists, primary screen, cell-based, luminescence, HEK293, GAL4 fusion, UAS-luciferase. Nuclear hormone receptor DAF-12 (Heterodera glycines), GAL4 fusion. HEK293 GAL4-hgDAF12 UAS-luciferase reporter, agonist luminescence; normalized to butyrate control. activation, % at 6.8 µM. hit rate 1.8% among 370,000;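 active means activation above a cutoff set at the mean of all screened compounds plus 3 SD, cut at about 10% in these data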;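 further: 0% = DMSO wells and 100% = sodium butyrate wells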
DAX1 inh confirm: DAX1 (NR0B1) inhibitors relieving SF-1 repression, confirmation, cell-based, luminescence, HEK293T, full-length DAX-1, SF-1 activated StAR promoter; HEK293T StAR-promoter luciferase reporter, SF-1/DAX-1 repression; hit rate 87% among 2,400; shares compounds with DAX1 inh-1; inhibition, % at 6.8 µM;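 active means inhibition above the average of every tested compound plus 3 SD, cut at about 3.8% in these data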;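 further: 0% = DAX-1 cells with DMSO and 100% = no DAX-1 control cells with DMSO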
Target sequence (P51843 whole entry, looked up): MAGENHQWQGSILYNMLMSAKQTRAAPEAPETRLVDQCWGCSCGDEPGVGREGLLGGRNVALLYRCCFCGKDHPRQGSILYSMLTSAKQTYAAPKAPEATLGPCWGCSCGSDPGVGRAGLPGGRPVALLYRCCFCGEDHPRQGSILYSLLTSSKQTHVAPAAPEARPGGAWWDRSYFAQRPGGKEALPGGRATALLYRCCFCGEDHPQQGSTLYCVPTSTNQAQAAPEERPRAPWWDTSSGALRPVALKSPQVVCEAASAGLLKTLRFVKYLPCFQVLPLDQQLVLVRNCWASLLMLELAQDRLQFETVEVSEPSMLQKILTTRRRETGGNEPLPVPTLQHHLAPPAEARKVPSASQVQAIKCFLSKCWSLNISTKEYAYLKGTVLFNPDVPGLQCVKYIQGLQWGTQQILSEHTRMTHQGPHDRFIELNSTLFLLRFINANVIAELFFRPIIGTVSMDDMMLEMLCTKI
SF1 mutant ctr: StAR reporter signal changes without DAX1, counter-screen for DAX1 inhibitor project, cell-based, luminescence, AF-2 mutant SF-1, transactivation | HEK293 StAR-luciferase, SF-1 AF2 mutant | inhibition, % at 6.8 µM | hit rate 78% among 2,400 | shares compounds with DAX1 inh-1;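 active means inhibition above the mean of all tested compounds plus 3 SD, cut at about 3% in these data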;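 further: 0% = DAX-1 transfected cells with DMSO and 100% = cells without DAX-1 with DMSO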
* marks the source's active call; other numbers are inactive results; / = no result given.

SMILES | ssDAF-12 act | hcDAF-12 act | DAX1 inh-1 | DAX1 inh-2 | hgDAF-12 ag | DAX1 inh confirm | SF1 mutant ctr
O=C(Nc1ccc(Cl)cc1)OCC12COCN1COC2 | -0.7 | 1.9 | 0.7 | / | 2.4 | / | /
CC12CCC(C(=O)N3CCOCC3)([C@H](Br)C1=O)C2(C)C (stereo partly specified) | -1.5 | 0.0 | 0.5 | / | 0.0 | / | /
O=C(Nc1ccc(OC(F)(F)F)cc1)Nc1c(-c2ccc(C(F)(F)F)cc2)nc2ncccn12 | -0.5 | -0.1 | 0.9 | / | 0.0 | / | /
COc1ccc2c(c1)CC(C)C/C2=N\NC(=O)c1ccco1 (stereo unspecified) | 0.5 | 3.5 | 2.5 | 2.4 | 10.3 | / | /
CN1CCC[C@H]1CCNc1ccc2c(=O)c3ccccc3n(C)c2c1 | -0.2 | 5.1 | 8.1* | 1.3 | 9.4 | 15.2* | 9.6*
CC(C)COc1ccc(-c2csc(N3CCC(C(N)=O)CC3)n2)cc1 | -1.9 | -4.0 | / | / | 4.2 | / | /
Cc1cc2c(c(=O)o1)[C@@]1(C(=O)N(c3ccccc3)c3ccccc31)C1=C(CCCC1=O)O2 | -0.7 | -2.3 | -1.1 | / | 2.5 | / | /
O=C(c1ccc(F)cc1)n1ccc(-c2cnc(-c3ccccc3)s2)n1 | 0.9* | 5.9* | 5.0* | 2.6 | 12.8* | 12.5* | 5.5*
COc1ccc(NC(=O)CSc2nccn2Cc2ccco2)cc1 | -0.1 | 1.0 | 5.2* | 0.8 | 8.2 | 6.8* | 6.0*
N/C(=N\c1nc2ccccc2o1)NC(=O)c1ccccc1 | -0.8 | 0.4 | 2.2 | 3.0 | 9.1 | / | /
COc1cccc(OCc2nc3ccccc3[nH]2)c1 | -0.1 | 2.8 | 5.5* | 2.3 | 9.8 | 6.3* | 7.0*
Cn1cccc1/C=N/NC(=O)c1cccs1 | 0.1 | 0.5 | 5.5* | 2.4 | 10.9* | 5.7* | 3.7*
C#CCN1CC(N(C)CCOC(=O)CC2C=CCC2)CS1(=O)=O (stereo unspecified) | -1.0 | -0.8 | 0.6 | / | 1.7 | / | /
C=CCN1[C@H](CO)[C@H](c2ccc(Br)cc2)[C@@H]1C#N | -0.5 | 1.7 | 1.2 | / | 1.7 | / | /
CCOc1ccc(N(CC(=O)Nc2ccccc2OCC)S(=O)(=O)c2c(C)noc2C)cc1 | -0.3 | 0.6 | 13.4* | 0.1 | 1.0 | 15.6* | -6.6
Nc1c(C(=O)Nc2ccc3c(c2)OCCO3)nnn1Cc1ccccc1Cl | -0.6 | 1.6 | 7.0* | -0.3 | 6.8 | 9.1* | 5.5*
COc1ccc(-c2ccc(NC(=O)c3ccc(Br)o3)cc2)nn1 | -0.4 | 0.0 | 5.2* | 1.1 | 4.5 | 5.6* | 4.2*
CC(NCc1ccco1)C(=O)N1CCOCC1 (stereo unspecified) | -0.5 | -1.6 | 0.8 | / | -2.1 | / | /
COc1ccc(CN2C3=NC(c4ccccc4)CC(=O)N3/C(=C\c3ccccc3)C2c2ccccc2)c(OC)c1 (stereo unspecified) | -2.5 | -2.2 | / | / | 1.8 | / | /
Cc1cccc(C2c3[nH]c4ccccc4c3CCN2C(=O)c2cc(C(C)C)nc(N)n2)n1 (stereo unspecified) | -0.9 | 3.6 | -0.5 | 0.1 | 5.7 | / | /
Cc1sc(=NC(=O)c2ccco2)n(C)c1-c1ccccc1 | -0.1 | 3.4 | 5.5* | -0.9 | 9.7 | 13.6* | 6.3*
CCc1nnc(NC(=O)c2cc(C)oc2C)s1 | 0.6 | 5.5 | 9.5* | 0.9 | 8.8 | 7.9* | 5.6*
COc1ccc(OC)c(CN2CCN(C(=O)CN3C(=O)NC4(CCCC4)C3=O)CC2)c1 | -1.3 | -0.8 | 4.9* | -0.3 | -0.1 | -2.2 | -0.1
O=C(OCC#CCSc1nnc(-c2cccc3ccccc23)o1)c1ccc(F)nc1 | -0.8 | -2.6 | / | / | 1.3 | / | /
N/C(=N\OC(=O)c1cccc(C(F)(F)F)c1)c1cnccn1 | 0.0 | 4.3 | 5.2* | 0.9 | 11.0* | 7.3* | 5.9*
SMILES | ssDAF-12 act | hcDAF-12 act | DAX1 inh-1 | DAX1 inh-2 | hgDAF-12 ag | DAX1 inh confirm | SF1 mutant ctr
COc1ccccc1CCNC(=O)COc1cccc2c1OC(C)(C)C2 | -1.2 | -1.9 | 4.6* | -0.1 | -3.5 | 0.2 | -0.3
C=CC[C@]12C[C@@]3(O[C@H](C4CCCCC4)N=C3C[C@H](c3ccc(OC)cc3)[C@H]1C)N(Cc1ccncc1)C2=O | -1.9 | -1.3 | -0.8 | / | -1.3 | / | /
O=C(C[C@H]1C[C@H](C(=O)N2CCOCC2)[C@@]2(CCC3CCCC3)c3[nH]c4cc(-c5ccco5)ccc4c3CCN2C1=O)NCCc1ccccn1 | -1.3 | -1.8 | 4.6* | -1.1 | -3.0 | -1.2 | -1.1
CC(C)Sc1nnc(NC(=O)c2ccc3c(c2)OCO3)s1 | 0.6 | -0.3 | 5.3* | 0.8 | 3.6 | 7.7* | 4.4*
COC(=O)c1cc(-c2cccc(C#N)c2)c(=O)n2c1CCC2 | -0.3 | -2.9 | -1.3 | / | -0.6 | / | /
O=C1c2ccccc2NC(c2ccccc2O)N1O (stereo unspecified) | -1.1 | 1.4 | 0.1 | 0.3 | 2.5 | / | /
COC(=O)C1Cc2c([nH]c3ccccc23)C2CCC(=O)N12 (stereo unspecified) | -0.3 | 1.7 | -0.6 | 1.5 | 2.4 | / | /
Cc1ccc(CN(C)C(=O)C2CCC(=O)N(CCc3ccccc3)C2)o1 (stereo unspecified) | -0.6 | 1.6 | 5.8* | 0.6 | 3.7 | 4.2* | 3.6*
COc1ccc(OC)c(CN(CC(F)(F)F)S(=O)(=O)c2ccccc2Br)c1 | -0.7 | -0.6 | -0.4 | / | -1.5 | / | /
COc1ccc(/C=N/Nc2nccnc2Cl)cc1 | 0.2 | 5.5 | 5.9* | -1.5 | 12.1* | 13.9* | 8.7*
Nc1ccc(C(=O)Nc2nccs2)cc1 | -1.2 | 2.7 | 4.8* | 0.6 | 9.9 | 5.1* | 4.7*
O=C(Nc1ccc2ccccc2c1)c1cccnc1 | 0.0 | 2.8 | 4.7* | 2.2 | 8.2 | 11.2* | 7.7*
O=C(c1cc(Cl)cc(Cl)c1)N1CCC(Oc2cccnc2)CC1 | -1.7 | -2.1 | 0.8 | / | -1.2 | / | /
Cc1cccc(C(=O)NNC(=O)C2CCCCC2)c1O | -1.1 | 0.3 | 4.6* | 3.3 | 1.4 | 1.6 | 1.1
COc1ccc(CN2C[C@@]3(O)CC[C@@H](O)[C@@H](OC)[C@@H]3[C@@](C)(O)[C@@H]2CC=C(C)C)cc1 | -0.5 | -0.9 | 1.0 | / | 3.6 | / | /
C=CCN1C(=O)[C@@H](CC(=O)NCc2cccc(C(F)(F)F)c2)[C@]2(C(=O)OCC)CCCCC/C=C/12 | -1.3 | 1.4 | 1.1 | / | 1.9 | / | /
